According to PubChem BioAssay (NCI):
Compounds without any hit were thinned out: in the full panel of roughly 79,000, 15% have a hit. Unmarked numbers belong to inactive results. The source made the active and inactive calls. Rule as the data show it: active = growth inhibition above about 70%; inactive = the rest.

Test: NCI Yeast Anticancer Drug Screen. Data for the mlh1 strain (AID 171);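 also: 0% = growth of vehicle-treated control cultures of the same strain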
Settings: S. cerevisiae mlh1 strain growth inhibition; at 100.0 µM; active compounds read high
Summary of the method: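 Inhibition values reflect reduced yeast growth in the presence of compound, referenced to vehicle controls, using a strain chosen for its alteration in DNA repair or cell cycle control.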
In the case of CC(C)C(=O)CC(Sc1ccc(N)cc1)c1ccccc1 (stereo not given), the growth inhibition is reported as 48%.
For O=[N+]([O-])c1cc(Cl)ccc1S(=O)(=O)c1ccc(Cl)cc1[N+](=O)[O-], the growth inhibition was 80% (active).
With CCCCCCNCCCNc1c2cc(OC)ccc2nc2cccc([N+](=O)[O-])c12 the growth inhibition was 98% (active).
N#CCC(=O)N/N=C(\c1ccccc1)C(c1ccccc1)C1(O)C(=O)Nc2c(Cl)ccc(Cl)c21 (stereo not given) showed a growth inhibition of 18%.
With CN(C)CCNCCCNc1c2ccccc2nc2cccc([N+](=O)[O-])c12 the growth inhibition was 74% (active).
With CCC[CH2][Ge]([CH2]CCC)([CH2]CCC)[O]C(=O)C(O)c1ccccc1 (stereo not given) the growth inhibition was 99% (active).
For COc1ccc(-c2cc(-c3cc(C)cc(Cl)c3O)nc3[nH]c(=S)[nH]c(=S)c23)cc1, the growth inhibition was 87% (active).
For O=[N+]([O-])c1ccc(/C=C\c2ccc3c(c2)OCO3)c([N+](=O)[O-])c1, the growth inhibition was 63%.
For O=C1c2ccccc2N2OC3(N4CCCC4)CCCCC3C12c1ccccc1 (stereo not given), the growth inhibition was 98% (active).
CC(C)OC(=O)NNc1cc(Cl)ccc1Cl gave a growth inhibition of 58%.
Compound Cc1oc2ccccc2c(=O)c1Cn1nnc2ccccc21 has a growth inhibition of 43%.
With CC1(C)OC(=O)C(=Cc2ccc([N+](=O)[O-])s2)C(=O)O1 the growth inhibition was 71% (active).
In the case of CCN(CC)CCCNc1ccc([N+](=O)[O-])c2nc3ccc(OC)cc3c(NCCCN(CC)CC)c12, the growth inhibition is reported as -1%.
For COc1cccc(/C=C2\S/C(=N/Nc3nc(-c4ccc([N+](=O)[O-])cc4)cs3)NC2=O)c1O, the growth inhibition was 74% (active).
For C1=CCN([B-](c2ccccc2)[C+]2CCCCC2)C=C1, the growth inhibition was 99% (active).
